Reference: PubChem BioAssay (NCATS)
Inconclusive results are not listed. Active and inactive are the calls of the source. Calls follow the shape of the dose curve; as a rule, active = well fitted inhibition curve with a large enough effect; inconclusive = small, poorly fitted or top-dose-only effect; inactive = no such curve, though single readings can be large or run the other way.

Experiment: S16 Schwann cell PMP22 intronic element firefly luciferase assay (AID 624032); also: nearly all actives have a fitted effect of over 30% in size
Details: S16 rat Schwann cells, PMP22 element FLuc, 24 h; series mostly up to 57.5 µM; activity change, negative = inhibition: at the top concentration
Text: Charcot-Marie-Tooth-Association [CMTA]
National Center for Advancing Translational Sciences [NCATS]
Charcot-Marie-Tooth (CMT) disease was first characterized by Jean-Martin Charcot and Pierre Marie in France and, independently, by Howard Henry Tooth in England in 1886. CMT is one of the most common inherited neurological diseases, affecting approximately 1 in 2,500 Americans. […] The most prevalent type of CMT is known as CMT1A and caused by a duplication of the PMP22 gene which leads to over-expression of this protein. PMP22 is a glycosylated intrinsic membrane protein accounting for 2-5% of the myelin protein content, and its over-expression results in demyelination and subsequently axonal loss.
A pair of cellular transcription-based assays was developed in the S16 rat Schwann cell lines (Hai, M., et al., 2002) stably transfected with orthogonal reporters - firefly luciferase (Fluc) and beta-lactamase (beta-Lac) - whose expression is driven by an intronic regulatory element of the PMP22 gene (Jones, E.A., et al., 2011) to recapitulate endogenous expression of PMP22. The current assay employs Fluc to report on PMP22 expression. A comprehensive library of approved drugs, the NCGC Pharmaceutical Collection (Huang, R., et al., 2011), was screened in the cross-validating platform of the orthogonal reporter assays to identify drug modulators inhibitory towards PMP22 expression.
A set of counter-screens was devised to address non-specific activity of the library. An ATP-dependent CellTiter-Glo assay (developed by Promega Corp) was utilized to control cell viability. In addition, biochemical Fluc enzyme assay was performed to assess direct inhibition of the Fluc enzymatic activity.
Hai, M., Muja, N., DeVries, G.H., Quarles, R.H. and Patel, P.I. Comparative analysis of Schwann cell lines as model systems for myelin gene transcription studies. J Neurosci Res, 2002. 69(4): pp 497-508
Huang, R., Southall, N., Wang, Y., Yasgar A., Shinn P., Jadhav, A. , Nguyen, D.-T. and Austin, C.P., The NCGC pharmaceutical collection: a comprehensive resource of clinically approved drugs enabling repurposing and chemical genomics. Sci Transl Med, 2011. 3(80): p. 80ps16.
S16 Schwann cell PMP22 intronic element firefly luciferase assay
The FLuc-expressing S16 cells were seeded in white solid 1536-well plates at between 500-750 cells/4uL in DMEM medium containing 10% FBS, w/o phenol red. After overnight incubation at 37 degree Celsius/5% C02, 23 nL of compounds or DMSO were delivered to each well using a pin tool, followed by 24h-incubation at 37 degree Celsius/5% C02. Then 4 uL ONE-Glo luminescent substrate mix (Promega) was added to each well. Luminescence was measured on a ViewLux plate reader (Perkin Elmer). The % activity was determined by normalizing to the average readings of PTC124 (a positive control) - treated cells relative to DMSO-treated cells (0% Activity). The concentration-effect curves were then classified based on curve quality (r2), response magnitude and degree of measured activity.
Potency is read from the fitted curve at half-maximal effect.

SMILES	Potency	activity change, negative = inhibition
Oc1ccc2[nH]cc(CCCCN3CC=C(c4ccccc4)CC3)c2c1	9.07 µM (active)	–
O=C(Nc1ccc(Cl)cc1)Nc1ccc(Cl)c(Cl)c1	–	57.7% (inactive)
CC(C)(C)OC(=O)c1ncn2c1[C@@H]1CCCN1C(=O)c1c(Br)cccc1-2	–	-4.09% (inactive)
NC(N)=NN=C(/C=C/c1ccc([N+](=O)[O-])o1)/C=C/c1ccc([N+](=O)[O-])o1	7.21 µM (active)	–
CN1CCN(c2cc3c(nn2)Oc2ccccc2N3C)CC1	–	108% (inactive)
Cc1c(Cl)c(=O)oc2cc(OP(=O)(OCCCl)OCCCl)ccc12	12.8 µM (active)	–
Oc1c(Br)cc(Br)cc1Br	–	-1.89% (inactive)
O=c1cc(CO)occ1O	16.1 µM (active)	–
CN(C)C(=S)SC(=S)N(C)C	2.87 µM (active)	–
Clc1ccc(CO/N=C(\Cn2ccnc2)c2ccc(Cl)cc2Cl)c(Cl)c1	32.2 µM (active)	–
CC(C)NCC(O)c1ccc(N)c(C#N)c1 (stereo not given)	–	-55.2% (inactive)
CC1CCc2cc(F)cc3c(=O)c(C(=O)O)cn1c23 (stereo not given)	–	37.7% (inactive)
CCOC(=O)NC(O)C(Cl)(Cl)Cl (stereo not given)	–	-12.9% (inactive)
CCN(CC)CCOC(=O)C(C)(c1ccccc1)c1ccccc1	–	-11.1% (inactive)
NC(=O)NNc1ccccc1	inactive	–
CCCCCCCCCCCC[N+](C)(C)CCOc1ccccc1	25.6 µM (active)	–
CNC(=O)NC(O)C(Cl)(Cl)Cl (stereo not given)	–	26.5% (inactive)
COP(=O)(OC)C(O)C(Cl)(Cl)Cl (stereo not given)	–	-17.4% (inactive)
CCC1(c2ccccc2)CCC(=O)NC1=O (stereo not given)	–	15.9% (inactive)
CC(Cc1ccccc1)NCc1ccccc1Cl (stereo not given)	–	16.4% (inactive)

SMILES	Potency	activity change, negative = inhibition
C[N+]1(CCC(C(N)=O)(c2ccccc2)c2ccccc2)CCCCC1	–	-24.1% (inactive)
CC(C)(O)C(Cl)(Cl)Cl	–	-11.7% (inactive)
CCS(=O)(=O)C(C)(C)S(=O)(=O)CC	–	7.42% (inactive)
COC(=O)C1=CCCN(C)C1	–	46.3% (inactive)
CC[C@]1(O)CC[C@H]2[C@@H]3CCC4=CCCC[C@@H]4[C@H]3CC[C@@]21C	9.07 µM (active)	–
CCCCCCCCCCCCCCCC[n+]1ccccc1	10.2 µM (active)	–
COCC(=O)N(c1c(C)cccc1C)C(C)C(=O)OC (stereo not given)	–	-0.398% (inactive)
NC(=O)OCCCc1ccccc1	–	-9.78% (inactive)
CN1CCc2cc(Cl)c(O)cc2[C@H]2c3ccccc3CC[C@@H]21	–	-1.59% (inactive)
COc1ccc(CN2CCNCC2)c(OC)c1OC	–	-12% [at 25.7 µM] (inactive)
C[C@]12C=CC(=O)C=C1CC[C@@H]1[C@@H]2CC[C@@]2(C)[C@H]1CC[C@]2(C)O	–	-16.4% (inactive)
Cc1ccc(N=CN(C)C=Nc2ccc(C)cc2C)c(C)c1	–	-0.894% (inactive)
O=c1n(Cl)c(=O)n(Cl)c(=O)n1Cl	–	-13.1% (inactive)
COC(=O)C1=C(C)NC(C)=C(C(=O)OC)C1c1ccccc1[N+](=O)[O-]	18.1 µM (active)	–
O=C(O)c1nn(Cc2ccc(Cl)cc2Cl)c2ccccc12	–	4.11% (inactive)
COc1cc(C(=S)N2CCOCC2)ccc1O	5.1 µM (active)	–
CCN(Cc1ccc(Cl)nc1)/C(=C/[N+](=O)[O-])NC	–	-8.52% (inactive)
CCNc1nc(Cl)nc(NCC)n1	–	-6.62% (inactive)
CN(C)C(=S)SSC(=S)N(C)C	1.44 µM (active)	–
CCC(=O)O[C@H]1CC[C@H]2[C@@H]3CCC4=CC(=O)CC[C@]4(C)[C@H]3CC[C@]12C	–	-19.1% [at 25.7 µM] (inactive)
